# The whole screen tested about 5,500 compounds, of which about 2,000 (36%) were called active. Not shown: some 18% with an inconclusive outcome. This is one part of the list. Unmarked numbers belong to inactive results. No stated cut-off is given here; in the data, active means normalized growth mostly below about 0.91 (no sharp cut-off); inconclusive means no clear call, values can overlap the other calls; inactive means mostly above about 0.92.
# Test: chemical genetic growth profiling, strain panel (AID 1159580);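 further: tested at 20 µM; growth read once vehicle control cultures reached saturation at 30 °C; 1 = growth at the plate median or of vehicle wells; lower values mean less growth of the strain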
# Settings: S. cerevisiae deletion strains, growth OD
structure (smiles),measurement,setting,value
O=c1c(O)c(-c2ccccc2)oc2cccc(O)c12,normalized growth,"locus YAL021C, strain ccr4, hits give low values",0.725 (active)
same,normalized growth,"locus YAL026C, strain drs2, hits give low values",0.55 (active)
same,normalized growth,"locus YAL030W, strain snc1, hits give low values",0.881 (active)
same,normalized growth,"locus YBL061C, strain skt5, hits give low values",0.802 (active)
same,normalized growth,"locus YBR009C, strain hhf1, hits give low values",0.856 (active)
same,normalized growth,"locus YBR023C, strain chs3, hits give low values",0.666 (active)
same,normalized growth,"locus YBR171W, strain sec66, hits give low values",0.838 (active)
same,normalized growth,"locus YBR231C, strain swc5, hits give low values",0.733 (active)
same,normalized growth,"locus YBR279W, strain paf1, hits give low values",0.867 (active)
same,normalized growth,"locus YCL011C, strain gbp2, hits give low values",0.847 (active)
same,normalized growth,"locus YCL016C, strain dcc1, hits give low values",0.851 (active)
same,normalized growth,"locus YCL061C, strain MRC1, hits give low values",0.821 (active)
same,normalized growth,"locus YCL069W, strain vba3, hits give low values",0.816 (active)
same,normalized growth,"locus YCR088W, strain abp1, hits give low values",0.899 (active)
same,normalized growth,"locus YDL005C, strain med2, hits give low values",0.997
same,normalized growth,"locus YDL040C, strain nat1, hits give low values",0.953
same,normalized growth,"locus YDR001C, strain nth1, hits give low values",0.891 (active)
same,normalized growth,"locus YDR069C, strain doa4, hits give low values",0.788 (active)
same,normalized growth,"locus YDR137W, strain rgp1, hits give low values",0.372 (active)
same,normalized growth,"locus YDR159W, strain sac3, hits give low values",0.89
same,normalized growth,"locus YDR195W, strain ref2",1.02
same,normalized growth,"locus YDR297W, strain sur2, hits give low values",0.919 (active)
same,normalized growth,"locus YDR334W, strain swr1, hits give low values",0.759 (active)
same,normalized growth,"locus YDR335W, strain msn5, hits give low values",0.852 (active)
same,normalized growth,"locus YDR392W, strain spt3, hits give low values",0.282 (active)
same,normalized growth,"locus YEL003W, strain gim4, hits give low values",0.875 (active)
same,normalized growth,"locus YEL037C, strain rad23, hits give low values",0.893 (active)
same,normalized growth,"locus YEL061C, strain CIN8 (second series), hits give low values",0.905 (active)
same,normalized growth,"locus YER015W, strain faa2, hits give low values",0.852 (active)
same,normalized growth,"locus YER016W, strain bim1, hits give low values",0.914 (active)
same,normalized growth,"locus YER111C, strain swi4, hits give low values",0.878 (active)
same,normalized growth,"locus YER155C, strain BEM2 (second series), hits give low values",0.751 (active)
same,normalized growth,"locus YFR010W, strain ubp6, hits give low values",0.726 (active)
same,normalized growth,"locus YGL167C, strain pmr1, hits give low values",0.886 (active)
same,normalized growth,"locus YGL173C, strain kem1, hits give low values",0.599 (active)
same,normalized growth,"locus YGL227W, strain vid30, hits give low values",0.929
same,normalized growth,"locus YGL240W, strain doc1, hits give low values",0.739 (active)
same,normalized growth,"locus YGL253W, strain hxk2, hits give low values",0.621 (active)
same,normalized growth,"locus YHR013C, strain ard1, hits give low values",0.943
same,normalized growth,"locus YHR027C, strain rpn1, hits give low values",0.751 (active)
same,normalized growth,"locus YHR030C, strain SLT2, hits give low values",0.72 (active)
same,normalized growth,"locus YHR079C, strain IRE1, hits give low values",0.839 (active)
same,normalized growth,"locus YHR142W, strain chs7, hits give low values",0.539 (active)
same,normalized growth,"locus YJL092W, strain hpr5, hits give low values",0.863 (active)
same,normalized growth,"locus YJL095W, strain BCK1 (second series), hits give low values",0.368 (active)
same,normalized growth,"locus YJL095W, strain BCK1, hits give low values",0.733 (active)
same,normalized growth,"locus YJL115W, strain asf1, hits give low values",0.906
same,normalized growth,"locus YJL129C, strain trk1, hits give low values",0.673 (active)
same,normalized growth,"locus YJL154C, strain vps35, hits give low values",0.917 (active)
same,normalized growth,"locus YJL164C, strain tpk1, hits give low values",0.826 (active)
same,normalized growth,"locus YJL166W, strain qcr8, hits give low values",0.836 (active)
same,normalized growth,"locus YJL187C, strain SWE1, hits give low values",0.84 (active)
same,normalized growth,"locus YJR066W, strain TOR1, hits give low values",0.741 (active)
same,normalized growth,"locus YKL160W, strain elf1, hits give low values",0.881 (active)
same,normalized growth,"locus YKR026C, strain gcn3, hits give low values",0.917 (active)
same,normalized growth,"locus YKR091W, strain srl3, hits give low values",0.934
same,normalized growth,"locus YLL001W, strain dnm1, hits give low values",0.826 (active)
same,normalized growth,"locus YLL026W, hits give low values",0.829 (active)
same,normalized growth,"locus YLL041C, strain sdh2, hits give low values",0.923 (active)
same,normalized growth,"locus YLR027C, strain aat2, hits give low values",0.842 (active)
same,normalized growth,"locus YLR113W, strain HOG1, hits give low values",0.935
same,normalized growth,"locus YLR221C, strain rsa3, hits give low values",0.815 (active)
same,normalized growth,"locus YLR258W, strain gsy2, hits give low values",0.84 (active)
same,normalized growth,"locus YLR262C, strain YPT6 (second series), hits give low values",0.304 (active)
same,normalized growth,"locus YLR320W, strain mms22, hits give low values",0.661 (active)
same,normalized growth,"locus YLR342W, strain FKS1, hits give low values",0.827 (active)
same,normalized growth,"locus YLR357W, strain rsc2, hits give low values",0.821 (active)
same,normalized growth,"locus YLR370C, strain arc18, hits give low values",0.789 (active)
same,normalized growth,"locus YLR384C, strain iki3, hits give low values",0.922
same,normalized growth,"locus YML120C, strain ndi1, hits give low values",0.828 (active)
same,normalized growth,"locus YMR058W, strain fet3, hits give low values",0.206 (active)
same,normalized growth,"locus YMR125W, strain sto1, hits give low values",0.991
same,normalized growth,"locus YMR129W, hits give low values",0.916 (active)
same,normalized growth,"locus YMR205C, strain PFK2, hits give low values",0.715 (active)
same,normalized growth,"locus YMR231W, strain pep5, hits give low values",0.304 (active)
same,normalized growth,"locus YNL071W, strain lat1, hits give low values",0.568 (active)
same,normalized growth,"locus YNL183C, strain NPR1, hits give low values",0.793 (active)
same,normalized growth,"locus YNL209W, strain ssb2, hits give low values",0.725 (active)
same,normalized growth,"locus YNL248C, strain rpa49, hits give low values",0.795 (active)
same,normalized growth,"locus YNL322C, strain KRE1 (second series), hits give low values",0.926
same,normalized growth,"locus YNR049C, strain mso1, hits give low values",0.89 (active)
same,normalized growth,"locus YOR001W, strain rrp6, hits give low values",0.818 (active)
same,normalized growth,"locus YOR070C, strain gyp1, hits give low values",0.835 (active)
same,normalized growth,"locus YOR080W, strain dia2, hits give low values",0.925
same,normalized growth,"locus YOR083W, strain WHI5, hits give low values",0.826 (active)
same,normalized growth,"locus YOR106W, strain vam3, hits give low values",0.546 (active)
same,normalized growth,"locus YOR231W, strain MKK1, hits give low values",0.822 (active)
same,normalized growth,"locus YOR265W, strain rbl2, hits give low values",0.88 (active)
same,normalized growth,"locus YOR270C, strain vph1, hits give low values",0.445 (active)
same,normalized growth,"locus YOR290C, strain snf2, hits give low values",0.795 (active)
same,normalized growth,"locus YPL051W, strain arl3, hits give low values",0.696 (active)
same,normalized growth,"locus YPL078C, strain atp4, hits give low values",0.779 (active)
same,normalized growth,"locus YPL106C, strain sse1, hits give low values",0.896
same,normalized growth,"locus YPL240C, strain hsp82, hits give low values",0.936
same,normalized growth,"locus YPL256C, strain CLN2, hits give low values",0.87

# From PubChem BioAssay AID1159580 (chemical genetic matrix, 2015)
